“And” between values parts separate entries of the source, which are not always exact repeats. Equal entries are not always repeated. Records with an inconclusive call do not appear. More than one record can exist for a structure, and the calls need not agree. The source made the active and inactive calls. Calls come from the whole dose curve; as a rule, active = well fitted cell-killing curve with a large enough effect in the repeat runs; inconclusive = weak or mixed curves; inactive = no such curve, though single readings can be large or run the other way.
Assay: qHTS assay for identifying genotoxic compounds that show differential cytotoxicity against isogenic chicken DT40 cell lines with known DNA damage response pathways - Rad54/Ku70 mutant cell line (AID 743015); note: nearly all actives have a fitted effect of over 60% in size
Details: DT40 Rad54/Ku70 mutant viability, CellTiter-Glo, 40 h; series mostly up to 66.8 µM; activity change, negative = cytotoxicity: at the top concentration
% is set by controls: 0 for no effect and ±100 for the full control effect; potency is the fitted concentration of half-maximal effect.

SMILES	Potency	activity change, negative = cytotoxicity
C#C[C@]1(O)CC[C@H]2[C@@H]3CCc4cc(OC)ccc4[C@H]3CC[C@@]21C	6.68 µM (active) and 6.86 µM (active)	
Nc1ccc(Cl)cc1Cl	inactive	
C[C@]12CC[C@H]3[C@@H](CCC4=CC(=O)CC[C@@]43C)[C@@H]1CC[C@@H]2C(=O)CO	8.63 µM (active)	
COc1ccc(OC)c(C(O)CNC(=O)CN)c1 (stereo not given)	inactive	
Cc1cccc(C(=O)O)c1	inactive	
c1ccncc1	inactive	
Oc1ccc(O)cc1	26.6 µM (active) and 13.6 µM (active) and 54.5 µM (active)	
CN1C(C(=O)Nc2ccccn2)=C(O)c2ccccc2S1(=O)=O	inactive	
O=C1OC2(c3cc(Br)c(O)c(Br)c3Oc3c2cc(Br)c(O)c3Br)c2c(Cl)c(Cl)c(Cl)c(Cl)c21	inactive	
CC(=O)O[C@]1(C(C)=O)CC[C@H]2[C@@H]3C=C(Cl)C4=CC(=O)[C@@H]5C[C@@H]5[C@]4(C)[C@H]3CC[C@@]21C	23.7 µM (active) and 7.69 µM (active) and 21.7 µM (active)	
CCCCC(CC)COP(=O)(OCC(CC)CCCC)OCC(CC)CCCC (stereo not given)	inactive	
CCC(C)(O)CCCC(C)C (stereo not given)	inactive	
OC(CCl)CCl	inactive	
O=C(/C=C/C=C/c1ccc2c(c1)OCO2)N1CCCCC1	61.3 µM (active)	
Nc1ncnc2nc[nH]c12		22.5% (inactive)
Cc1cccc(N(C)C(=S)Oc2ccc3ccccc3c2)c1	inactive and 30.6 µM (active)	
Cc1c(C(N)=O)cc([N+](=O)[O-])cc1[N+](=O)[O-]	inactive	
Nc1ncn([C@@H]2O[C@H](CO)[C@@H](O)[C@H]2O)c(=O)n1	841 nM (active) and 386 nM (active)	
C[Si](C)(C)O[Si](C)(C)C	inactive	

SMILES	Potency	activity change, negative = cytotoxicity
CNCCCC12CCC(c3ccccc31)c1ccccc12	13.3 µM (active) and 6.86 µM (active)	
c1cc(N(CC2CO2)CC2CO2)ccc1OCC1CO1 (stereo not given)	770 nM (active) and 273 nM (active)	
S=C(NC1CCCCC1)NC1CCCCC1	inactive and 61.1 µM (active)	
Cc1[nH]c(=O)c(C#N)cc1-c1ccncc1		10.6% (inactive)
C#C[C@]1(O)CC[C@H]2[C@@H]3CCC4=Cc5oncc5C[C@]4(C)[C@H]3CC[C@@]21C	13.7 µM (active)	
OC1CCCCCCCCCCC1	inactive	
O=C(c1ccc(OCCN2CCCCC2)cc1)c1c(-c2ccc(O)cc2)sc2cc(O)ccc12	7.5 µM (active) and 9.7 µM (active) and 1.37 µM (active)	
CC(C)OB(OC(C)C)OC(C)C	inactive	
COC(=O)c1ccccc1		1.39% (inactive)
CCCCC/C=C/C=C/C=O	inactive and 17.2 µM (active)	
CCC(C)c1ccccc1O (stereo not given)	inactive	
CCCCNS(=O)(=O)c1ccccc1	inactive	
COc1ccccc1/C=C/C=O	31.4 µM (active) and 54.5 µM (active)	
CC(C)CC(C)(O)C#CC(C)(O)CC(C)C (stereo not given)	54.5 µM (active)	
O=C1c2cccc(O)c2C(=O)c2c(O)cccc21		-1.4% [at 95.1 µM] (inactive)
O=CCc1ccccc1	inactive and 54.5 µM (active)	
Cc1ccc(C(=O)c2cc(O)c(O)c([N+](=O)[O-])c2)cc1	48.6 µM (active)	
COc1cccc2c1C(=O)c1c(O)c3c(c(O)c1C2=O)C[C@@](O)(C(=O)CO)C[C@@H]3O[C@H]1C[C@H](N)[C@H](O)[C@H](C)O1	inactive and 10.6 nM (active) and 3.1 nM (active)	

Assay: qHTS assay to identify small molecule antagonists of the androgen receptor (AR) signaling pathway - cell viability counter screen (AID 743033; note: nearly all actives have a fitted effect of over 45% in size)
Details: AR-bla HEK293 viability, CellTiter-Glo luminescence, 16 h; series mostly up to 58.5 µM; activity change, negative = cytotoxicity: at the top concentration

SMILES	activity change, negative = cytotoxicity	Potency
C#C[C@]1(O)CC[C@H]2[C@@H]3CCc4cc(OC)ccc4[C@H]3CC[C@@]21C	0.315% (inactive)	
Nc1ccc(Cl)cc1Cl	21.1% (inactive)	
C[C@]12CC[C@H]3[C@@H](CCC4=CC(=O)CC[C@@]43C)[C@@H]1CC[C@@H]2C(=O)CO	-8.53% [at 27 µM] (inactive)	
COc1ccc(OC)c(C(O)CNC(=O)CN)c1 (stereo not given)		inactive
Cc1cccc(C(=O)O)c1		inactive
c1ccncc1		inactive
Oc1ccc(O)cc1		inactive
CN1C(C(=O)Nc2ccccn2)=C(O)c2ccccc2S1(=O)=O		inactive
O=C1OC2(c3cc(Br)c(O)c(Br)c3Oc3c2cc(Br)c(O)c3Br)c2c(Cl)c(Cl)c(Cl)c(Cl)c21	-11.3% (inactive)	
CC(=O)O[C@]1(C(C)=O)CC[C@H]2[C@@H]3C=C(Cl)C4=CC(=O)[C@@H]5C[C@@H]5[C@]4(C)[C@H]3CC[C@@]21C		inactive and 19.5 µM (active)
CCCCC(CC)COP(=O)(OCC(CC)CCCC)OCC(CC)CCCC (stereo not given)		inactive
CCCCc1oc2ccccc2c1C(=O)c1cc(I)c(OCCN(CC)CC)c(I)c1		inactive and 34.9 µM (active)
CCC(C)(O)CCCC(C)C (stereo not given)		inactive
OC(CCl)CCl		inactive
O=C(/C=C/C=C/c1ccc2c(c1)OCO2)N1CCCCC1		inactive
Nc1ncnc2nc[nH]c12		inactive
O=C(c1ccccc1)c1ccc(O)cc1O	-16.4% (inactive)	
Cc1cccc(N(C)C(=S)Oc2ccc3ccccc3c2)c1	3.09% [at 27 µM] (inactive)	
Cc1c(C(N)=O)cc([N+](=O)[O-])cc1[N+](=O)[O-]		inactive

SMILES	activity change, negative = cytotoxicity	Potency
C[Si](C)(C)O[Si](C)(C)C		inactive
CNCCCC12CCC(c3ccccc31)c1ccccc12		inactive and 43.6 µM (active)
c1cc(N(CC2CO2)CC2CO2)ccc1OCC1CO1 (stereo not given)	-2.37% (inactive)	
S=C(NC1CCCCC1)NC1CCCCC1		19.1 µM (active)
Cc1[nH]c(=O)c(C#N)cc1-c1ccncc1		inactive
C#C[C@]1(O)CC[C@H]2[C@@H]3CCC4=Cc5oncc5C[C@]4(C)[C@H]3CC[C@@]21C		inactive and 38.9 µM (active)
OC1CCCCCCCCCCC1	-2.42% [at 78.9 µM] (inactive)	
O=C(c1ccc(OCCN2CCCCC2)cc1)c1c(-c2ccc(O)cc2)sc2cc(O)ccc12		21.9 µM (active) and 38.9 µM (active)
CC(C)OB(OC(C)C)OC(C)C		inactive
COC(=O)c1ccccc1		inactive
CCCCC/C=C/C=C/C=O	-4.05% (inactive)	
CCC(C)c1ccccc1O (stereo not given)		inactive
CCCCNS(=O)(=O)c1ccccc1		inactive
COc1ccccc1/C=C/C=O		inactive
CC(C)CC(C)(O)C#CC(C)(O)CC(C)C (stereo not given)		inactive
O=C1c2cccc(O)c2C(=O)c2c(O)cccc21		inactive
O=CCc1ccccc1		inactive
Cc1ccc(C(=O)c2cc(O)c(O)c([N+](=O)[O-])c2)cc1	-0.622% (inactive)	
COc1cccc2c1C(=O)c1c(O)c3c(c(O)c1C2=O)C[C@@](O)(C(=O)CO)C[C@@H]3O[C@H]1C[C@H](N)[C@H](O)[C@H](C)O1	6.63% (inactive)	

From PubChem BioAssay (Tox21)
